# According to PubChem BioAssay (NCATS):
# Inconclusive results are not listed. Unmarked numbers belong to inactive results. Calls of active or inactive are those of the source. Calls follow the shape of the dose curve; as a rule, active = well fitted inhibition curve with a large enough effect; inconclusive = small, poorly fitted or top-dose-only effect; inactive = no such curve, though single readings can be large or run the other way.
# Assay: qHTS Screen of the MIPE 4.0 Collection Against Ewings Sarcoma (RDES) (AID 1259252); also: nearly all actives have a fitted effect of over 35% in size;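 as to viability (percent of control): 100% = DMSO-treated cells and 0% = medium-only wells without cells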
# Conditions: RD-ES Ewing sarcoma viability, CellTiter-Glo, 48 h; series mostly up to 45.8 µM; viability (percent of control): at the top concentration
# From the text: There is a large unmet medical need for treatments for Ewing sarcoma, a pediatric sarcoma. We sought to identify compounds that inhibited Ewing sarcoma cells in vitro with the goal to then test promising drugs in two drug combinations in vitro to look for synergistic drug combinations. Promising combinations would then proceed to additional validation, including in vivo testing.
# Using the NCATS developed oncology compound library called the Mechanism of Interrogation Plate (MIPE), four Ewing sarcoma cell lines were evaluated (TC32, TC71, RDES, EW8). Compounds, in a 12-point titration series, were incubated with cells for 48 hours and the read out was cell viability (CellTiter-Glo from Promega). These initial experiments were used to select appropriate concentrations of each single agent for subsequent two-drug matrix combinations such that the concentrations in the matrices would span both activity and non-activity.
# Cells, in the log phase of growth, were seeded in 5 uL of RPMI plus 5% FBS, […] L-glutamine, 100 U/ml penicillin and 100 ug/ml streptomycin into 1536-well solid-bottom white tissue culture treated Greiner Bio One Plates (789173-F) using a MultiDrop Combi (Thermofisher Scientific) dispenser and a small sterile cassette. One column was media alone to be used as a :"no cells" control. The plates were then covered with sterilized stainless steel gasketed lids from Kalypsys. After allowing cells to attach for 4 hours, 23 nL of test compound or control (negative control DMSO and positive control 9.2 uM Bortezomib-final) were added from a 1536-well polypropylene compound source plate to each well using a 1536 head pin tool from Kalypsys. Cells were then incubated for 48 hours at 37C, 95% relative humidity and 5% CO2. After 48 hours, plates were removed from the incubator and 3 uL of CellTiter-Glo (Promega) was added using an Aurora Flying Reagent Dispenser Bioraptor. Plates were incubated at room temperature for 10 minutes prior to reading the luminescence on the Viewlux (PerkinElmer). The relative luciferase units are used to calculate the percent activity using the activity of DMSO in the cells and no cells columns for normalization of no inhibition and full inhibition respectively.
# Potency is read from the fitted curve at half-maximal effect.
Compound,Potency,viability (percent of control) [%]
CN1CCC(=C2c3ccccc3CC(=O)c3sccc32)CC1,11.8 µM (active),
NC(=O)NO,20.9 µM (active),
O=c1c(O)c(-c2ccc(O)c(O)c2)oc2cc(O)cc(O)c12,10.5 µM (active),
CC(C)C(=O)Nc1ccc([N+](=O)[O-])c(C(F)(F)F)c1,7.43 µM (active),
Nc1c2c(nc3ccccc13)CCCC2,26.4 µM (active),
C[C@](N)(Cc1ccc(O)c(O)c1)C(=O)O,,109
CCCCc1oc2ccccc2c1C(=O)c1cc(I)c(OCCN(CC)CC)c(I)c1,8.33 µM (active),
COc1ccc(C2CNC(=O)C2)cc1OC1CCCC1 (stereo not given),,112
CN1CCN(C2=Nc3cc(Cl)ccc3Nc3ccccc32)CC1,,95.5
Cn1ccc2cc3c(cc21)CCN3C(=O)Nc1cccnc1,16.6 µM (active),
CC1(C)O[C@H]2CC(=O)OC[C@]23[C@H]2CC[C@@]4(C)[C@H](c5ccoc5)OC(=O)[C@H]5O[C@]54[C@]2(C)C(=O)C[C@@H]13,,115
O=c1[nH]cc(F)c(=O)[nH]1,5.26 µM (active),
CN(C)c1nc(N(C)C)nc(N(C)C)n1,,112
CCOC(=O)C(C)(C)Oc1ccc(Cl)cc1,,130
N[C@@H](Cc1c[nH]c2ccc(O)cc12)C(=O)O,,121
CN1CCN2c3ccccc3Cc3ccccc3C2C1 (stereo not given),20.9 µM (active),
CC(C)(Oc1ccc(C2CC2(Cl)Cl)cc1)C(=O)O (stereo not given),8.55 µM (active),
CC(C)(C)C(=O)Oc1ccc(S(=O)(=O)Nc2ccccc2C(=O)NCC(=O)O)cc1,,118
CC[C@@]1(O)C(=O)OCc2c1cc1n(c2=O)Cc2cc3c(CN(C)C)c(O)ccc3nc2-1,0.0332 µM (active),
Fc1ccc([C@@H]2CCNC[C@H]2COc2ccc3c(c2)OCO3)cc1,,104

Compound,Potency,viability (percent of control) [%]
CCC1(C)CC(=O)NC1=O (stereo not given),,106
CS(=O)(=O)CCNCc1ccc(-c2ccc3ncnc(Nc4ccc(OCc5cccc(F)c5)c(Cl)c4)c3c2)o1,0.59 µM (active),
COc1ccc2[nH]cc(CCNC(C)=O)c2c1,1.18 µM (active),
Cn1c(=O)c2c(ncn2C)n(C)c1=O,,118
CC#C[C@]1(O)CC[C@H]2[C@@H]3CCC4=CC(=O)CCC4=C3[C@@H](c3ccc(N(C)C)cc3)C[C@@]21C,0.187 µM (active),
NCCc1cnc[nH]1,5.9 µM (active),
CC(COc1ccccc1)N(CCCl)Cc1ccccc1 (stereo not given),,100
O=C1c2c(O)ccc(O)c2C(=O)c2c(NCCNCCO)ccc(NCCNCCO)c21,0.166 µM (active),
NC(=O)OCC(COC(N)=O)c1ccccc1,,109
CCN1CCCC1CNC(=O)c1cc(S(=O)(=O)CC)c(N)cc1OC (stereo not given),,123
Cc1ccc(-c2cc(C(F)(F)F)nn2-c2ccc(S(N)(=O)=O)cc2)cc1,4.18 µM (active),
CCOC(=O)c1ncn2c1CN(C)C(=O)c1cc(F)ccc1-2,,125
Cc1ccccc1N1C(=O)c2cc(S(N)(=O)=O)c(Cl)cc2NC1C (stereo not given),,133
CC(C)NCC(O)COc1ccc(CCOCC2CC2)cc1 (stereo not given),,124
CN(C)C(=N)N=C(N)N,,127
CN1CCC(=C2c3ccccc3C=Cc3ccccc32)CC1,9.35 µM (active),
O=C(c1ccc(F)cc1)C1CCN(CCn2c(=O)[nH]c3ccccc3c2=O)CC1,,120
CC[N+](CC)(CC)CCOc1cccc(OCC[N+](CC)(CC)CC)c1OCC[N+](CC)(CC)CC,,116
Nc1ccn([C@H]2CC[C@@H](CO)O2)c(=O)n1,,102
Cc1cc(C(C)(C)C)cc(C)c1CC1=NCCN1,,112
